Test results published in the supplement of paper PMC12067093, “Discovery and optimisation of a covalent ligand for TRIM25 and its application to targeted protein ubiquitination” (Chemical Science, 2025).
The full data set covers some 21,000 targets. This sample favours those with the largest changes.

Compound: CC1Cc2ccccc2N1C(=O)C1CCCN(C1)C(=O)CCl (mixture of isomers) [TRIM25 ligand 11 (diastereomer mixture)]
Assay: probe-labelled cysteine peptide fold change vs DMSO (competition) (log2 fold change); higher = less target engagement (more negative = stronger competition)
Conditions: THP-1, incubation time: 4 h
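Also: competitive chemoproteomic profiling in live THP-1 cells with an iodoacetamide desthiobiotin (IA-DTB) probe, comparing probe-labelled peptide intensities in compound-treated cells against DMSO-treated controls.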

ELP5_Q8TE02_151_LPCTTLCQVLHAVSHQDSCPGDSSSVGK (UniProt Q8TE02)
probe-labelled cysteine peptide fold change (10 µM): 0.0565 | probe-labelled cysteine peptide fold change (50 µM): 0.114

FAM111B_Q6SJ93_212_LCIYALK (UniProt Q6SJ93)
probe-labelled cysteine peptide fold change (10 µM): -0.05 | probe-labelled cysteine peptide fold change (50 µM): -0.0141

FAR2_Q96K12_104+111_EDMQELLSCTNIIFHCAATVR (UniProt Q96K12)
probe-labelled cysteine peptide fold change (10 µM): 0.0855 | probe-labelled cysteine peptide fold change (50 µM): 0.0839

EEF1A1_P68104_411_FLKSGDAAIVDMVPGKPMCVESFSDYPPLGR (UniProt P68104)
probe-labelled cysteine peptide fold change (10 µM): 0.947 | probe-labelled cysteine peptide fold change (50 µM): 1.14

EIF1_P41567_94_NICQFLVEIGLAKDDQLK (UniProt P41567)
probe-labelled cysteine peptide fold change (10 µM): -1.14 | probe-labelled cysteine peptide fold change (50 µM): -0.0838

FGD3_Q5JSP0_284_QEVCGNLTLQHHMLEPVQR (UniProt Q5JSP0)
probe-labelled cysteine peptide fold change (10 µM): 0.0112 | probe-labelled cysteine peptide fold change (50 µM): -0.0514

FAM111B_Q6SJ93_351_NYYFCSLPR (UniProt Q6SJ93)
probe-labelled cysteine peptide fold change (10 µM): -0.00273 | probe-labelled cysteine peptide fold change (50 µM): 0.026

FECH_P22830_403_QLTLSCPLCVNPVCR (UniProt P22830)
probe-labelled cysteine peptide fold change (10 µM): 0.0323 | probe-labelled cysteine peptide fold change (50 µM): 0.0221

FH_P07954_434_LLGDASVSFTENCVVGIQANTER (UniProt P07954)
probe-labelled cysteine peptide fold change (10 µM): -0.504 | probe-labelled cysteine peptide fold change (50 µM): -0.961

FAM98B_Q52LJ0_220_INDALSCEYECR (UniProt Q52LJ0)
probe-labelled cysteine peptide fold change (10 µM): -0.00202 | probe-labelled cysteine peptide fold change (50 µM): 0.0911

EIPR1_Q53HC9_95_VLTCAAVWR (UniProt Q53HC9)
probe-labelled cysteine peptide fold change (10 µM): 0.109 | probe-labelled cysteine peptide fold change (50 µM): 0.137

FNBP1_Q96RU3_511_RQSGLYDSQNPPTVNNCAQDR (UniProt Q96RU3)
probe-labelled cysteine peptide fold change (10 µM): 0.269 | probe-labelled cysteine peptide fold change (50 µM): -0.0608

EPHX2_P34913_232_VTGIQLLNTPAPLPTSCNPSDMSHGYVTVKPR (UniProt P34913)
probe-labelled cysteine peptide fold change (10 µM): 0.149 | probe-labelled cysteine peptide fold change (50 µM): -0.204

FUBP3_Q96I24_109_IQAESGCK (UniProt Q96I24)
probe-labelled cysteine peptide fold change (10 µM): 0.00832 | probe-labelled cysteine peptide fold change (50 µM): 0.192

ECM1_Q16610_269_FSCFQEEAPQPHYQLR (UniProt Q16610)
probe-labelled cysteine peptide fold change (10 µM): 0.855 | probe-labelled cysteine peptide fold change (50 µM): 0.858

EIF3K_Q9UBQ5_87_CMIDQAHQEERPIR (UniProt Q9UBQ5)
probe-labelled cysteine peptide fold change (10 µM): 0.0313 | probe-labelled cysteine peptide fold change (50 µM): 0.0963

F2_P00734_564_RGDACEGDSGGPFVMK (UniProt P00734)
probe-labelled cysteine peptide fold change (10 µM): 0.606 | probe-labelled cysteine peptide fold change (50 µM): 0.325

ENOSF1_Q7L5Y1_67_GTEVVVCAVNALAHHVLNK (UniProt Q7L5Y1)
probe-labelled cysteine peptide fold change (10 µM): -0.0438 | probe-labelled cysteine peptide fold change (50 µM): 0.0621

FASN_P49327_2369_AKLTPGCEAEAETEAICFFVQQFTDMEHNR (UniProt P49327)
probe-labelled cysteine peptide fold change (10 µM): -0.0758 | probe-labelled cysteine peptide fold change (50 µM): -0.005

EDC4_Q6P2E9_838_ETCSTLAESPR (UniProt Q6P2E9)
probe-labelled cysteine peptide fold change (10 µM): -0.0668 | probe-labelled cysteine peptide fold change (50 µM): -0.146

FTH1_P02794_91_KPDCDDWESGLNAMECALHLEK (UniProt P02794)
probe-labelled cysteine peptide fold change (10 µM): 0.166 | probe-labelled cysteine peptide fold change (50 µM): 0.847

EIF3M_Q7L2H7_52_GAEISEENSEGGLHVDLAQIIEACDVCLKEDDK (UniProt Q7L2H7)
probe-labelled cysteine peptide fold change (10 µM): 0.0157 | probe-labelled cysteine peptide fold change (50 µM): 0.134

ETFDH_Q16134_387_LTFPGGLLIGCSPGFMNVPK (UniProt Q16134)
probe-labelled cysteine peptide fold change (10 µM): -0.688 | probe-labelled cysteine peptide fold change (50 µM): -0.698

ELP3_Q9H9T3_456_CSEETFR (UniProt Q9H9T3)
probe-labelled cysteine peptide fold change (10 µM): 0.298 | probe-labelled cysteine peptide fold change (50 µM): 0.202

FRRS1_Q6ZNA5_107_NAEDLNGPPIGSFTLIDSEVSQLLTCEDIQGSAVSHR (UniProt Q6ZNA5)
probe-labelled cysteine peptide fold change (10 µM): 0.66 | probe-labelled cysteine peptide fold change (50 µM): 0.341

EHHADH_Q08426_227+233_QHPGCLAQEACVR (UniProt Q08426)
probe-labelled cysteine peptide fold change (10 µM): 0.147 | probe-labelled cysteine peptide fold change (50 µM): 0.0162

EIF1B_O60739_69_FACNGTVIEHPEYGEVIQLQGDQRK<|>EIF1_P41567_69_FACNGTVIEHPEYGEVIQLQGDQRK (UniProt P41567+O60739)
probe-labelled cysteine peptide fold change (10 µM): -0.358 | probe-labelled cysteine peptide fold change (50 µM): -0.022

FLNB_O75369_991_KVVPCLVTPVTGR (UniProt O75369)
probe-labelled cysteine peptide fold change (10 µM): -0.0645 | probe-labelled cysteine peptide fold change (50 µM): -0.0535

EPRS_P07814_1301+1309_VACVQVVIIPCGITNALSEEDK (UniProt P07814)
probe-labelled cysteine peptide fold change (10 µM): -0.162 | probe-labelled cysteine peptide fold change (50 µM): -0.139

FUBP3_Q96I24_366_CGLVIGK (UniProt Q96I24)
probe-labelled cysteine peptide fold change (10 µM): -0.0888 | probe-labelled cysteine peptide fold change (50 µM): 0.0606

EIF3D_O15371_438_WTCCALLAGSEYLK (UniProt O15371)
probe-labelled cysteine peptide fold change (10 µM): -0.0143 | probe-labelled cysteine peptide fold change (50 µM): 0.0445

FBN2_P35556_941_CELDTACPR (UniProt P35556)
probe-labelled cysteine peptide fold change (10 µM): 0.213 | probe-labelled cysteine peptide fold change (50 µM): 0.26

EFTUD2_Q15029_476_IEHTYTGGVDSDLGEAMSDCDPDGPLMCHTTK (UniProt Q15029)
probe-labelled cysteine peptide fold change (10 µM): -0.11 | probe-labelled cysteine peptide fold change (50 µM): -0.51

EXOC5_O00471_194_YHDLECQLIQEFTSAQR (UniProt O00471)
probe-labelled cysteine peptide fold change (10 µM): 0.139 | probe-labelled cysteine peptide fold change (50 µM): 0.157

FAM241A_Q8N8J7_2_CSAGELLR (UniProt Q8N8J7)
probe-labelled cysteine peptide fold change (10 µM): 0.306 | probe-labelled cysteine peptide fold change (50 µM): 0.559

FHL2_Q14192_275_GFLTERDDILCPDCGK (UniProt Q14192)
probe-labelled cysteine peptide fold change (10 µM): -0.0813 | probe-labelled cysteine peptide fold change (50 µM): -0.0756

F2_P00734_407_WVLTAAHCLLYPPWDK (UniProt P00734)
probe-labelled cysteine peptide fold change (10 µM): 0.631 | probe-labelled cysteine peptide fold change (50 µM): 0.154

EXOSC8_Q96B26_60_LGNTTVICGVK (UniProt Q96B26)
probe-labelled cysteine peptide fold change (10 µM): 0.0322 | probe-labelled cysteine peptide fold change (50 µM): 0.0231
